The full data set covers some 7,900 targets. This sample favours those with a hit. About 0.6% of all pairs of compound and target were hits.
Key:
Assay in all cases: log2 fold change, soluble protein after heating vs DMSO (PISA); higher = thermal stabilisation; K562 cells, 10 uM, 30 min; active = over 0.2 and 3.5 SD of the protein, either way, in both replicates (recomputed)
[1] = compound: CC[C@@H]1C(=O)N(C)c2cnc(Nc3ccc(C(=O)NC4CCN(C)CC4)cc3OC)nc2N1C1CCCC1
Procedure, shortened: (§1)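 Values are thermal stability changes relative to control samples and are taken from duplicates. They are stated as log2 fold changes. Before quantification by TMTpro 16plex LC-MS/MS with equalised channel sums, K562 cells at 2×10^6 cells/mL were treated with 10 μM compound for 30 min, heated in aliquots for 3 min across 48°C-58°C, pooled, extracted in PBS with 0.5% NP-40 at 4°C, and centrifuged at 21,000xg for 90 min to give the soluble supernatant.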

volasertib = compound: CC[C@@H]1C(=O)N(C)c2cnc(Nc3ccc(C(=O)N[C@H]4CC[C@H](N5CCN(CC6CC6)CC5)CC4)cc3OC)nc2N1C(C)C [volasertib]
Procedure, shortened: as §1

[2] = compound: CC[C@H](C)N1C=C(C2=C(C=C(C=C21)C3=CN=C(C=C3)N4CCNCC4)C(=O)NCC5=C(C=C(NC5=O)C)C)C
Procedure, shortened: as §1

epoxomicin = compound: CC[C@H](C)[C@@H](C(=O)N[C@@H]([C@@H](C)O)C(=O)N[C@@H](CC(C)C)C(=O)[C@]1(CO1)C)NC(=O)[C@H]([C@@H](C)CC)N(C)C(=O)C [epoxomicin]
Procedure, shortened: as §1

[3] = compound: CCn1c(C(=O)N(C2CC2)C2CC2)cc2c3c(ncn3C)c(Nc3cc(C)n(C)n3)nc21
Procedure, shortened: as §1

[4] = compound: CCn1cc(-c2ccnc3[nH]c(-c4cccc(CN(C)C)c4)cc23)c(-c2ccc(NC(=O)N(C)C)cc2)n1
Procedure, shortened: as §1

[5] = compound: CN(C)CC(=O)Nc1ccc2[nH]c(=O)c3ccccc3c2c1
Procedure, shortened: as §1

rosiglitazone = compound: CN(CCOC1=CC=C(C=C1)C[C@H]2C(=O)NC(=O)S2)C3=CC=CC=N3 (racemic) [rosiglitazone]
Procedure, shortened: as §1

[6] = compound: CN1C2=C(C3=C1C(=O)N(N=C3)CC4=CC(=CC=C4)N)SC(=C2)S(=O)C
Procedure, shortened: as §1

[7] = compound: CN1CCC(CNc2ccc3ncc(-c4cccc(OC(F)(F)F)c4)n3n2)CC1
Procedure, shortened: as §1

Measured: log2 fold change

ATL2 (UniProt Q8NHH9)
UniProt Q8NHH9, sequence (Q8NHH9 whole entry, looked up): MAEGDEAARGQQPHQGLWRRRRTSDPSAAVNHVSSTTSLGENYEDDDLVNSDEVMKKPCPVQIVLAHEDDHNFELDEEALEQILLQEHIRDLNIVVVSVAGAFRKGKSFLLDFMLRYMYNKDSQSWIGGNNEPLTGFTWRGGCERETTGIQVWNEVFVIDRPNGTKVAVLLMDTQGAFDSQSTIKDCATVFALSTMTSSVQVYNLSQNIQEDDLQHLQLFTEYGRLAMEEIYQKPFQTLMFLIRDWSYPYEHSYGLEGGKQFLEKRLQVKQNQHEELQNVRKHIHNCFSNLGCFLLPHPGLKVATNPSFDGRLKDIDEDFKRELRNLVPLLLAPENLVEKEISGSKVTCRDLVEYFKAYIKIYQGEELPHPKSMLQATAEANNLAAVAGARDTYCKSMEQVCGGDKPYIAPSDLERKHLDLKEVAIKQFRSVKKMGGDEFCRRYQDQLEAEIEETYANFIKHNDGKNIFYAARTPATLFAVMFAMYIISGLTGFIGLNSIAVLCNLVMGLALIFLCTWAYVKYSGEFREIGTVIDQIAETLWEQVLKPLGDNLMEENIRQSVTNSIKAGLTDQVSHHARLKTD
inactive: [1] 0.031 | volasertib 0.037 | [2] 0.066 | epoxomicin 0.092 | [3] -0.051 | [4] -0.127 | [5] 0.028 | rosiglitazone 0.017 | [6] -0.078 | [7] -0.032

ARFGEF1 (UniProt Q9Y6D6)
UniProt Q9Y6D6, sequence (Q9Y6D6 whole entry, looked up): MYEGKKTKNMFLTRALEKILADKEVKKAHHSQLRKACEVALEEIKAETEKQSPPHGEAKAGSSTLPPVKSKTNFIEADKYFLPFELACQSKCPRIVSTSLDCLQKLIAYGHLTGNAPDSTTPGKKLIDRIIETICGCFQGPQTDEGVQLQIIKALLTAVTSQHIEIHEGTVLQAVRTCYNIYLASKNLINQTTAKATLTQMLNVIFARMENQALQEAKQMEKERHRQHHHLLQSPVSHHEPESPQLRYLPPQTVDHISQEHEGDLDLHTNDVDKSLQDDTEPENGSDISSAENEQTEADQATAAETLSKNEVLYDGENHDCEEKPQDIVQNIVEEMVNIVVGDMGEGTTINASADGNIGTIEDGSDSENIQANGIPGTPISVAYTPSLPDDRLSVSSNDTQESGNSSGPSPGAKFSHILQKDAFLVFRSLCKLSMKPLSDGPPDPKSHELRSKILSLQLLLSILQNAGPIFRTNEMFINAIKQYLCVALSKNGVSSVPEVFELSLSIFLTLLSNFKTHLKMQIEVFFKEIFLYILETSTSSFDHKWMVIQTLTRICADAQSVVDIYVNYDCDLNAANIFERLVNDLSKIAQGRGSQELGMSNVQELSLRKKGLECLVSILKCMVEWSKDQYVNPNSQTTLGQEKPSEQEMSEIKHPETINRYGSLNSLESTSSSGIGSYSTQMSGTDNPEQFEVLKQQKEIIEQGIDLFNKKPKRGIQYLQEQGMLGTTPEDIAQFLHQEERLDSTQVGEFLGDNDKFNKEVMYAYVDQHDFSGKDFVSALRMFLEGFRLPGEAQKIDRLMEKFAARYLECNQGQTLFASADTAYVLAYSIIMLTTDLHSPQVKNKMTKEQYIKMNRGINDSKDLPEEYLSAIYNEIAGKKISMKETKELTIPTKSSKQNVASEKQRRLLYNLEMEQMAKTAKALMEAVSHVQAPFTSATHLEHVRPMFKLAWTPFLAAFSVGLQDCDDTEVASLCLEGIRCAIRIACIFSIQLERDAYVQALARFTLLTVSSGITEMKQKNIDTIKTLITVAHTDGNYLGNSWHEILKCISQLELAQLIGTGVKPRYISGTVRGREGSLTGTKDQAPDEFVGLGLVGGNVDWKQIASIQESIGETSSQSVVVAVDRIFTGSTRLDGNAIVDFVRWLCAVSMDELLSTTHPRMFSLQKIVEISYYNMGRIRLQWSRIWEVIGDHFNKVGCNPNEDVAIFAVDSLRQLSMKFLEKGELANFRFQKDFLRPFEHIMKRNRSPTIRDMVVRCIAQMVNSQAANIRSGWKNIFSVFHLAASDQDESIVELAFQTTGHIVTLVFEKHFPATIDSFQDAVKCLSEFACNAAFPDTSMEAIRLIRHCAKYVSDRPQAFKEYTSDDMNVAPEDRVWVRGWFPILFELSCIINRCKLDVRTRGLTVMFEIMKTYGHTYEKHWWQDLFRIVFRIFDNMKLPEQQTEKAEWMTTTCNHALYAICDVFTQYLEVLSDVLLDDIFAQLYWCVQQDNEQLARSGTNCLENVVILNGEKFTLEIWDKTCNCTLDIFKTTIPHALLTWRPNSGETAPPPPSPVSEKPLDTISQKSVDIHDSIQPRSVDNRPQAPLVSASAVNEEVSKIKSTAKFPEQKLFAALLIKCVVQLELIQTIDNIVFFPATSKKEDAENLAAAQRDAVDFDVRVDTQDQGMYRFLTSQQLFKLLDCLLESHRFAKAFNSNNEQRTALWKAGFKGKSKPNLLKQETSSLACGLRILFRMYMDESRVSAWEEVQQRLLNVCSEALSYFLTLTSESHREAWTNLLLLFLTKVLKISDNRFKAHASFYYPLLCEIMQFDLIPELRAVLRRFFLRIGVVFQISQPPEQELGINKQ
inactive: [1] -0.022 | volasertib -0.248 | [2] 0.01 | epoxomicin 0.033 | [3] -0.007 | [4] 0.011 | [5] -0.005 | rosiglitazone 0.045 | [6] -0.037 | [7] -0.046

AIP (UniProt O00170)
active: volasertib -0.372
inactive: [1] -0.115 | [2] 0.054 | epoxomicin 0.172 | [3] -0.006 | [4] -0.051 | [5] 0.057 | rosiglitazone 0.053 | [6] -0.085 | [7] -0.047

ATAD3A isoform 2 (UniProt Q9NVI7)
active: [7] -0.319
inactive: [1] -0.145 | volasertib -0.202 | [2] 0.038 | epoxomicin 0.05 | [3] -0.055 | [4] 0.033 | [5] 0.018 | rosiglitazone 0.007 | [6] 0.177

ACO2 (UniProt Q99798)
active: [7] -0.344
inactive: [1] 0.043 | volasertib 0.037 | [2] 0.022 | epoxomicin 0.046 | [3] -0.011 | [4] -0.115 | [5] 0.055 | rosiglitazone -0.023 | [6] -0.118

AGPAT3 isoform 3 (UniProt Q9NRZ7)
inactive: [1] -0.095 | [2] 0.017 | epoxomicin 0.02 | [3] 0.004 | [4] -0.082 | [5] 0.012 | rosiglitazone 0.011 | [6] -0.069 | [7] 0.001
active: volasertib -0.211

AGRN (UniProt O00468)
inactive: [1] 0.042 | volasertib -0.001 | [2] 0.005 | epoxomicin 0.065 | [3] -0.018 | [4] 0.053 | [5] 0.016 | rosiglitazone -0.012 | [6] 0.062 | [7] -0.02

AARS2 (UniProt Q5JTZ9)
inactive: [1] 0.001 | volasertib -0.199 | [2] 0.023 | epoxomicin 0.023 | [3] -0.015 | [4] -0.05 | [5] 0.031 | rosiglitazone 0.054 | [6] -0.062
active: [7] -0.312

AKAP8L (UniProt Q9ULX6)
active: volasertib -0.394
inactive: [1] -0.14 | [2] 0.059 | epoxomicin 0.072 | [3] -0.074 | [4] -0.039 | [5] 0.043 | rosiglitazone 0.101 | [6] 0.171 | [7] -0.25

AAMP (UniProt Q13685)
UniProt Q13685, sequence (Q13685 whole entry, looked up): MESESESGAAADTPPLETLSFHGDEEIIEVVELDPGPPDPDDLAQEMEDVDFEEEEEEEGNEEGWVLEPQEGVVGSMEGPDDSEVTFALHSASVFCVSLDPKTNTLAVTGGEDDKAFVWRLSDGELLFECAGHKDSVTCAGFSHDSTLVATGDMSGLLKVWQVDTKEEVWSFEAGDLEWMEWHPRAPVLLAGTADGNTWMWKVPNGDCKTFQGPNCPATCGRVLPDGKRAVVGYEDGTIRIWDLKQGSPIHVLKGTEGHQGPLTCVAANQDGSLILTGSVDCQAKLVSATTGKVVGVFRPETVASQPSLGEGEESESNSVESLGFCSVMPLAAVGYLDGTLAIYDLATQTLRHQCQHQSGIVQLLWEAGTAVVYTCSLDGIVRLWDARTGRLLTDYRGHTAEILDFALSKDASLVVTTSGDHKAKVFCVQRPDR
inactive: [1] 0.072 | volasertib 0.051 | [2] -0.016 | epoxomicin -0.017 | [3] 0.023 | [4] -0.016 | [5] 0.011 | rosiglitazone 0.001 | [6] -0.004 | [7] 0.054

ATP9B (UniProt O43861)
UniProt O43861, sequence (O43861 whole entry, looked up): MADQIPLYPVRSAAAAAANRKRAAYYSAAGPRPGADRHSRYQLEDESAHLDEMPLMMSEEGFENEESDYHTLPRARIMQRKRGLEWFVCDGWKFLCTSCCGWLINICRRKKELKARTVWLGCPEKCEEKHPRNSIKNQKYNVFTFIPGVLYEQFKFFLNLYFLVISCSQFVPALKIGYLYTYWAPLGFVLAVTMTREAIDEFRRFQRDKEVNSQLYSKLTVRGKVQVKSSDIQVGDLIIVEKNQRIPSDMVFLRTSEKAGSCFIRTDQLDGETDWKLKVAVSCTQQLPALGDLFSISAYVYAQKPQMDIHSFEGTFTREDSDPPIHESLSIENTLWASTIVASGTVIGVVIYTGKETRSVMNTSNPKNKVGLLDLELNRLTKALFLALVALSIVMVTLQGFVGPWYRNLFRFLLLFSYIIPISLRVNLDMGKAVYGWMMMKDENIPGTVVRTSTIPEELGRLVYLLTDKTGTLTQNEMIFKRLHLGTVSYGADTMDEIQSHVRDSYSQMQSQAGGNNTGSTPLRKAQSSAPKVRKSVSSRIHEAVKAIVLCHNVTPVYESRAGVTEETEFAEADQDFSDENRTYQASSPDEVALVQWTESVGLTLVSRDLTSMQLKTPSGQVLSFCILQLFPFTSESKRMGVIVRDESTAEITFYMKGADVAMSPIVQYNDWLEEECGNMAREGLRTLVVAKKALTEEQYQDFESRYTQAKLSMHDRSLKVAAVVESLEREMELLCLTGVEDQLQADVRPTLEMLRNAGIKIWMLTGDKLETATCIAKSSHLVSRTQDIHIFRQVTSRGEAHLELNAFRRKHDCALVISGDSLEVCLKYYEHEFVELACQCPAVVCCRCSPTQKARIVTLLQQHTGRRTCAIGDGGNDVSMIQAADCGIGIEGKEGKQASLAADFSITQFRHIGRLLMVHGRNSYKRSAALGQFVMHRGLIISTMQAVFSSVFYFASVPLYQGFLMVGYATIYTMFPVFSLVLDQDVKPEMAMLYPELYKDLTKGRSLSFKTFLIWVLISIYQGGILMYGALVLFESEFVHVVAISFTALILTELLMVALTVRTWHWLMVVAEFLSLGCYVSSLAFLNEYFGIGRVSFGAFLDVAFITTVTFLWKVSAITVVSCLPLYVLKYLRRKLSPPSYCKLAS
inactive: [1] -0.002 | volasertib -0.15 | [2] -0.125 | epoxomicin 0.055 | [3] -0.204 | [4] -0.023 | [5] 0.013 | rosiglitazone 0.08 | [6] 0.013 | [7] -0.109

ARFIP1 (UniProt P53367)
inactive: [1] -0.008 | volasertib -0.184 | [2] 0.113 | epoxomicin -0.003 | [3] -0.101 | [4] 0.083 | [5] -0.011 | rosiglitazone 0.856 | [6] -0.053 | [7] -0.421

ARFRP1 (UniProt Q13795)
UniProt Q13795, sequence (Q13795 whole entry, looked up): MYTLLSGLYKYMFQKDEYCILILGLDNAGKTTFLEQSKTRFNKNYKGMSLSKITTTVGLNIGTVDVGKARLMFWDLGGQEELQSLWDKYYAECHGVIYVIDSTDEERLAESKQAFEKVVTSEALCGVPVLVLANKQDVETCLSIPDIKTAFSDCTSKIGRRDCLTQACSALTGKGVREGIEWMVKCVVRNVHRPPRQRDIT
inactive: [1] -0.038 | volasertib -0.05 | [2] 0.048 | epoxomicin 0.037 | [3] 0.026 | [4] -0.23 | [5] 0.012 | rosiglitazone -0.021 | [6] -0.021 | [7] 0.071

ANP32E (UniProt Q9BTT0)
inactive: [1] -0.132 | [2] 0.04 | epoxomicin 0.054 | [3] -0.085 | [4] -0.128 | [5] -0.051 | rosiglitazone -0.025 | [6] -0.058 | [7] -0.147
active: volasertib -0.499

ADD2 (UniProt P35612)
inactive: [1] 0.037 | volasertib 0.031 | [2] -0.044 | epoxomicin 0.006 | [3] 0.025 | [4] -0.043 | [5] -0.038 | rosiglitazone 0.003 | [6] -0.02 | [7] 0.008

ATP6V1H (UniProt Q9UI12)
inactive: [1] -0.085 | volasertib -0.093 | [2] 0.069 | epoxomicin 0.098 | [3] 0.041 | [5] 0.012 | rosiglitazone 0.048 | [6] -0.026 | [7] -0.069
active: [4] -0.244

ATP13A2 (UniProt Q9NQ11)
active: [7] -0.509
inactive: [1] -0.141 | volasertib -0.103 | [2] -0.074 | epoxomicin 0.003 | [3] 0.012 | [4] -0.031 | [5] -0.002 | rosiglitazone 0.066 | [6] 0.058

ATAD3B (UniProt Q5T9A4)
inactive: [1] -0.076 | volasertib -0.167 | [2] 0.093 | epoxomicin -0.045 | [3] -0.018 | [4] 0.112 | [5] -0.026 | rosiglitazone 0.005 | [6] 0.167
active: [7] -0.339

ATP6V1F isoform 2 (UniProt Q16864)
UniProt Q16864, sequence (Q16864 whole entry, looked up): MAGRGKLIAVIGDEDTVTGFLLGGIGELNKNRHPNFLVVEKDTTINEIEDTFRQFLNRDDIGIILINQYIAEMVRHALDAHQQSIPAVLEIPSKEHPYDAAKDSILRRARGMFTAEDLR
inactive: [1] 0.01 | volasertib -0.036 | [2] -0.043 | [3] -0.02 | [4] 0.02 | [5] 0.165 | rosiglitazone 0.003 | [6] 0.033 | [7] 0.056
active: epoxomicin 0.525

ARRDC1 (UniProt Q8N5I2)
inactive: [1] -0.063 | volasertib -0.137 | [2] -0.09 | epoxomicin -0.057 | [3] 0.09 | [4] 0 | [5] 0.023 | rosiglitazone -0.072 | [6] -0.038 | [7] 0.027

ACSL4 (UniProt O60488)
inactive: [1] -0.15 | volasertib -0.276 | [2] -0.051 | epoxomicin 0.024 | [3] -0.098 | [4] -0.029 | [5] 0.092 | [6] 0.051 | [7] -0.229
active: rosiglitazone 1.17

ACADVL isoform 3 (UniProt P49748)
inactive: [1] 0.119 | volasertib 0.099 | [2] -0.007 | epoxomicin 0.025 | [3] 0.008 | [4] -0.014 | [5] 0.004 | rosiglitazone -0.004 | [6] -0.054 | [7] -0.045

AP2S1 (UniProt P53680)
UniProt P53680, sequence (P53680 whole entry, looked up): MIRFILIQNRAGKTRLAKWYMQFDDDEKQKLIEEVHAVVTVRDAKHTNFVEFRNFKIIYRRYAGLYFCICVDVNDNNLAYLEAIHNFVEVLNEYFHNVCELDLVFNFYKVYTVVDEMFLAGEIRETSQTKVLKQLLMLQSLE
inactive: [1] 0.035 | volasertib 0.018 | [2] -0.024 | epoxomicin -0.022 | [3] 0.023 | [4] -0.008 | [5] -0.071 | rosiglitazone 0.02 | [6] -0.005 | [7] 0.037

ATP2A3 isoform 2 (UniProt Q93084)
inactive: [1] -0.142 | volasertib -0.208 | [2] 0.046 | epoxomicin 0.06 | [3] 0.014 | [4] -0.047 | [5] -0.028 | rosiglitazone 0.009 | [6] -0.016 | [7] 0.028

ARF4 (UniProt P18085)
inactive: [1] 0.064 | volasertib 0.094 | [2] 0.009 | epoxomicin 0.112 | [3] -0.008 | [4] 0.014 | [5] 0.041 | rosiglitazone -0.033 | [6] -0.076 | [7] 0.097

ALDH9A1 isoform 3 (UniProt P49189)
inactive: [1] 0 | volasertib -0.003 | [2] -0.048 | epoxomicin 0.011 | [3] 0.003 | [4] -0.025 | [5] -0.01 | rosiglitazone -0.004 | [6] -0.065 | [7] -0.027

BCL9L (UniProt Q86UU0)
inactive: [1] 0 | volasertib 0.036 | [2] 0.044 | epoxomicin 0.038 | [3] 0.04 | [4] -0.024 | [5] -0.003 | rosiglitazone 0.088 | [6] -0.023 | [7] -0.019

AFDN isoform 5 (UniProt P55196)
inactive: [1] -0.072 | [2] 0.05 | epoxomicin 0.047 | [3] -0.047 | [4] -0.099 | [5] 0.008 | rosiglitazone 0.044 | [6] -0.003
active: volasertib -0.254 | [7] -0.353

AGO1 (UniProt Q9UL18)
inactive: [1] 0.215 | volasertib 0.124 | [2] -0.1 | epoxomicin -0.148 | [3] -0.029 | [4] 0.032 | [5] 0.098 | rosiglitazone 0.042 | [6] 0.14 | [7] -0.151

ATP6AP1 (UniProt Q15904)
UniProt Q15904, sequence (Q15904 whole entry, looked up): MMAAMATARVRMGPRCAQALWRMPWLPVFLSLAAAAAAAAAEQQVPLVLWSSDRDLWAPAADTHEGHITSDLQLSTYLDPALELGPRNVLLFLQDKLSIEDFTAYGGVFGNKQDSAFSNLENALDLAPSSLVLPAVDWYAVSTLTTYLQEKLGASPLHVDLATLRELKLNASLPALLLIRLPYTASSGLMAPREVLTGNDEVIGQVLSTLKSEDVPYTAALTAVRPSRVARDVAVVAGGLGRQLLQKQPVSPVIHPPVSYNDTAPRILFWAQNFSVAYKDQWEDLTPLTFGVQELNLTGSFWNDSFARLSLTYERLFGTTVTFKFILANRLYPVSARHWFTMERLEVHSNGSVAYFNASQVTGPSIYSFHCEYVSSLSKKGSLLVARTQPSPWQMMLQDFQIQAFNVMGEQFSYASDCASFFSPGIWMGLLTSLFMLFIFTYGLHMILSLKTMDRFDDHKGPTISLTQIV
inactive: [1] -0.05 | volasertib -0.02 | [2] 0.033 | epoxomicin 0.09 | [3] 0.011 | [4] 0.037 | [5] -0.074 | rosiglitazone 0 | [6] 0.098 | [7] 0.016

Source: the supplement of paper PMC10849652
